Source: PubChem BioAssay (The Scripps Research Institute Molecular Screening Center)
The list is not random: actives were taken first. Their share in the collection is about 3.5%.
MITF primary – MITF inhibitors, primary screen, biochemical, AlphaScreen, human | inhibition, % at 2.6 µM | 650,000 compounds, 0.91% hits | AlphaScreen MITF homodimerization, bead proximity signal; in the data active means inhibition above about 50%;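 further: 0% = vehicle wells with protein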
Target sequence (O75030 whole entry, looked up): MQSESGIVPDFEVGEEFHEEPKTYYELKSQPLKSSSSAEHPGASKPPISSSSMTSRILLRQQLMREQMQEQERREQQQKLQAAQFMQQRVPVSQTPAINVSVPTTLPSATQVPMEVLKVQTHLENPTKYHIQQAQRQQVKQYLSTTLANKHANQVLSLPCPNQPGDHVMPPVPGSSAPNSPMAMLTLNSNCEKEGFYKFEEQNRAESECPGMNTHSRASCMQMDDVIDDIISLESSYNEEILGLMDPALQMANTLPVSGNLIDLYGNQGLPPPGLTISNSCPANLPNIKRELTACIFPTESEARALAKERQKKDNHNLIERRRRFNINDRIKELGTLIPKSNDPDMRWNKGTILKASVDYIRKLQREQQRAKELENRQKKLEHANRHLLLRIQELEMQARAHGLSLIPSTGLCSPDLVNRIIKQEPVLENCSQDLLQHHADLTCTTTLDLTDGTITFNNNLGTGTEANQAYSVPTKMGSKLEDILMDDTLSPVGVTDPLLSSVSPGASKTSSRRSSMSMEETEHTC
FBW7 activator – FBW7 E3 ligase activators, primary screen, biochemical, AlphaScreen, human | F-box/WD repeat-containing protein 7 (Homo sapiens), Q969H0 | AlphaScreen FBW7–phospho-cyclin E peptide binding, activator screen | normalized activity (activation), % at 26.1 µM | 650,000 compounds, 0.13% hits; in the data active means normalized activity above about 1.9%;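 further: purified mutant Fbw7 with reduced substrate affinity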
GPR151 ag – activators of human GPR151, primary screen, cell-based, PathHunter beta-arrestin, luminescence. G-protein coupled receptor 151 (Homo sapiens), Q8TDV0. PathHunter beta-arrestin GPR151 cells. activation, % at 11.2 µM. 650,000 compounds, 1% hits; in the data active means activation above about 4.9%;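 further: 0% = median of compound wells and 100% = cells with positive control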
TEAD-YAP inh – TEAD-YAP interaction inhibition, primary screen, TEAD-YAP interaction inhibitor project, luminescence, HEK-TIYL cells. AID 1259422, 2018. inhibition, % at 9.12 µM. TEAD-Gal4/YAP UAS-luciferase luminescence. 640,000 compounds, 1.4% hits; in the data active means inhibition above about 32%;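 further: 0% = median of test compound wells and 100% = reference inhibitor wells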
GPR151 conf act – GPR151 activators, triplicate retest, confirmation, cell-based, PathHunter beta-arrestin, luminescence; shares compounds with GPR151 ag; AID 1508609, 2020; 6,700 tested, under 10 active; activation, % at 11.2 µM; GPR151 PathHunter beta-arrestin cells, 90 min; % of EA-reagent control over plate median;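 active means mean percent activation across replicates above the confirmation screen cutoff of 4.91%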
GPR119 ag – GPR119 activators in beta-arrestin cells, counter-screen for GPR151 activator project, cell-based, PathHunter beta-arrestin, luminescence, triplicate; shares compounds with GPR151 ag; 90 min; 0 = compound-well median, 100 = enzyme-acceptor control; activation, % at 11.2 µM; 6,700 compounds, 0.3% hits; AID 1508611, 2020;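 active means mean percent activation in the counterscreen above 29.09%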;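 further: counterscreen on off-target GPR119 to flag nonselective hits from the GPR151 activator screen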
* hit, by the source's call; ! = repeats disagree.

For Cc1ccsc1C(=O)C1CCCN(S(=O)(=O)c2ccccc2)C1 (centres undefined) the results were MITF primary -1, FBW7 activator 0, GPR151 ag -1 and TEAD-YAP inh 0.
Cc1cccc(NC(=O)CCc2ccccc2)c1 was read as MITF primary 2, FBW7 activator 0, GPR151 ag 7.8*, TEAD-YAP inh -22, GPR151 conf act 0 and GPR119 ag -1.
`CCCOc1c(Cl)cc(C#N)cc1OC` gave MITF primary 18, FBW7 activator 1, GPR151 ag 0 and TEAD-YAP inh -4.
Fc1ccccc1-c1nn2c(Cc3ccccc3)nnc2s1 was read as MITF primary -3, FBW7 activator 0, GPR151 ag 8.2*, TEAD-YAP inh 4, GPR151 conf act 0 and GPR119 ag -2.
COc1cccc(OC)c1NC(=O)CC(Cc1ccc(Cl)cc1)C(=O)O (centres undefined) was read as MITF primary 10, FBW7 activator 0, GPR151 ag 5.0*, TEAD-YAP inh -6, GPR151 conf act 0 and GPR119 ag -5.
Screening Cc1cccc(-c2nc(C)cc(NCCc3ccccn3)n2)c1 returned MITF primary 0, FBW7 activator 0, GPR151 ag 5.8*, TEAD-YAP inh -50, GPR151 conf act 1 and GPR119 ag -4.
`CCCCOc1ccc(/C=c2\sc3nc(-c4ccc(Cl)cc4)nn3c2=O)cc1` gave MITF primary -4, FBW7 activator 0, GPR151 ag 1 and TEAD-YAP inh 0.
For O=C1CCCN1CCn1cnc2c(NCc3ccccc3)nc(Nc3ccc(C(F)(F)F)cc3)nc21 the results were MITF primary 9, FBW7 activator 1, GPR151 ag 1 and TEAD-YAP inh 8.
Screening COc1ccc(C2CC(c3ccc(Cl)cc3)Nc3ncnn32)c(OC)c1OC (centres undefined) returned MITF primary 7, FBW7 activator 0, GPR151 ag 2 and TEAD-YAP inh 5.
COc1ccc(Cl)cc1C(=O)Nc1c(C)ccc2nsnc12 was read as MITF primary 5, FBW7 activator 0, GPR151 ag 0 and TEAD-YAP inh 6.
CCOC(=O)C1CCN(c2c(NCCN3CCOCC3)c(=O)c2=O)CC1 was read as MITF primary 10, FBW7 activator 0, GPR151 ag 6.3*, TEAD-YAP inh 1, GPR151 conf act -1 and GPR119 ag -18.
For Nc1c(C(=O)NCc2ccccc2)nnn1Cc1cccc(F)c1 the results were MITF primary 25, FBW7 activator 1, GPR151 ag -1 and TEAD-YAP inh 3.
O=C(NCCCO)/C(=C/c1ccccc1F)NC(=O)c1ccccc1 was read as MITF primary -2, FBW7 activator 0, GPR151 ag 5.0*, TEAD-YAP inh 5, GPR151 conf act 0 and GPR119 ag 6.
For Cc1c(Cl)cccc1N1CC(c2nc3ccccc3[nH]2)CC1=O (centres undefined) the results were MITF primary -2, FBW7 activator 0, GPR151 ag 5.6*, TEAD-YAP inh 8, GPR151 conf act 0 and GPR119 ag 3.
COc1ccccc1NC(=O)/C(=C\c1ccc(OC)c(OC)c1)NC(=O)c1ccccc1 was read as MITF primary 7, FBW7 activator 0, GPR151 ag 0 and TEAD-YAP inh 8.
For Cc1oc(-c2cccc(Cl)c2)nc1COC(=O)c1nnn(-c2cccc(F)c2)c1C the results were MITF primary -12, FBW7 activator 0, GPR151 ag 6.0*, TEAD-YAP inh -1, GPR151 conf act -1 and GPR119 ag -12.
`N/C(=N\OCC(=O)Nc1cccc(I)c1)c1ccccc1` gave MITF primary -4, FBW7 activator 0, GPR151 ag 0 and TEAD-YAP inh 0.
O=C(O)c1ccc(-c2cccs2)nc1Cl was read as MITF primary 6, FBW7 activator 0, GPR151 ag 1 and TEAD-YAP inh 6.
